mIDH1 inhibitor: blocks human mutant IDH1 R132H enzyme; O75874; IDH1-R132H enzyme, NADPH consumption, diaphorase/resazurin fluorescence; Potency, µM (top dose mostly 76.6 µM), for inactives: at the top dose activity change, negative = inhibition, actives largely listed as inhibitors; 390,000 compounds, 0.093% hits; note: potency is the fitted concentration of half-maximal effect; % is set by controls: 0 for no effect and ±100 for the full control effect; nearly all actives have a fitted effect of over 65% in size
Target sequence (O75874 whole entry R132H, stated change not applied): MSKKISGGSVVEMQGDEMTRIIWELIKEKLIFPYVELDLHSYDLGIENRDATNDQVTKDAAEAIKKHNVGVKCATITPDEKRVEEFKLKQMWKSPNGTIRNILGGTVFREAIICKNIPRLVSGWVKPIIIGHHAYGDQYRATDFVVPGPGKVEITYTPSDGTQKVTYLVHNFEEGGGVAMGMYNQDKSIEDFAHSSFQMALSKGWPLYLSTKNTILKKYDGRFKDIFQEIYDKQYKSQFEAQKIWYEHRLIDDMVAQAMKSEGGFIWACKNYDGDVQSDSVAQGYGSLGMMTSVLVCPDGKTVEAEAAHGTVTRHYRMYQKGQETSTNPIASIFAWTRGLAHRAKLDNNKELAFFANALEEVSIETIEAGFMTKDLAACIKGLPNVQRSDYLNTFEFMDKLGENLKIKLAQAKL
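IDH1-R132H (0.5 ug/mL) preincubated 30 min with compound, then NADPH (0.016 mM) and alpha-KG (2 mM) added; 80 min at RT, pH 7.5. Remaining NADPH coupled via diaphorase/resazurin to fluorescence (540/590 nm); concentration-response curves normalized to no-enzyme control.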
gsp ag: agonists of gsp mutant (McCune-Albright syndrome). gsp mutant cells, cAMP HTRF, 30 min. Potency, µM (doses to about 76.9 µM), without a hit: at the highest dose activation (cAMP increase), hits mostly activators. 340,000 compounds, 0.13% hits. AID 624287; active = well fitted activation curve with a large enough effect; inconclusive = small, poorly fitted or top-dose-only effect, or another doubt; inactive = no such curve, though single readings can be large or run the other way; cell line not stated here;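 note: phosphodiesterase inhibitor Ro 20-1724 added with compounds to block cAMP breakdown; potency is the fitted concentration of half-maximal effect; nearly all actives have a fitted effect of over 60% in size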
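Cells in DMEM/10% FBS with G418 were pretreated with compounds in DMSO plus […] (300 uM stock) for 30 min at 37C. cAMP was measured by HTRF (cAMP-d2 plus anti-cAMP antibody-K) after 30 min at room temperature.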
BRCA1 expr up: activators of BRCA1 expression. MCF7-BRCA1-FFLuc reporter, luminescence, 48 h; response scale: scaled: vehicle 0%, 10 µM genistein 100%. Potency, µM (doses to about 46.1 µM), for the others: top-dose activation, actives largely listed as activators. 380,000 compounds, 1.1% hits. AID 624202; note: potency is the fitted concentration of half-maximal effect; nearly all actives have a fitted effect of over 80% in size
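MCF7-BRCA1-FFLuc cells, 2000/well in phenol-red-free MEM, attached 2 h then treated 48 h at 37 C. Luciferase luminescence read 15 min after reagent; normalized to genistein maximum activation (10microM) and DMSO, concentration-response fitted.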
IL-2 act: activators of IL-2; IL-2 activation reporter assay, cell-based qHTS; stimulated with anti-CD3/CD4/CD28 beads; in transgenic mouse T cells; 360,000 compounds, 0.065% hits; activation, % (series mostly up to about 46 µM); in the data active = activation above about 50%; inconclusive = mostly about 30% to 49%; note: 0% is about no effect
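Unstimulated transgenic mouse T cells, 750 per well, received compound and, after 60 minutes, anti-CD3/anti-CD4 bead plus anti-CD28 stimulation. EGFP and DsRed were quantified after 18 hours.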
gsp antagonist: gsp mutant antagonism; gsp-mutant cells, cAMP HTRF, 30 min; 340,000 compounds, 0.4% hits; AID 624288; Potency, µM (titrated, usually from 76.9 µM), without a hit: top-dose activity change, negative = inhibition, most hits filed as inhibitors; calls by dose curve; cell line not stated here;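 note: intracellular cAMP measured with PDE inhibitor Ro 20-1724 present during compound exposure; potency is the fitted concentration of half-maximal effect; % is set by controls: 0 for no effect and ±100 for the full control effect; nearly all actives have a fitted effect of over 65% in size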
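Cells, 2000/well, grown 16–24 h in DMEM 10% FBS with 0.5 mg/ml G418, then compounds plus […] (300 uM addition stock), 30 min at 37C. cAMP read by HTRF (cAMP-d2 and anti-cAMP antibody-K in lysis buffer) after 30 min RT.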
Active calls of the source: *; ? = inconclusive; · = no result given; [ ] = dose if it differs, or a comment. Compounds with a hit are over-represented: about 1.5% of the library has one in this group of screens. Unless noted, calls come from the whole dose curve; as a rule, active = well fitted curve in the direction sought with a large enough effect; inconclusive = small, poorly fitted or top-dose-only effect, or another doubt; inactive = no such curve, though single readings can be large; an effect the other way counts as inactive or inconclusive.

SMILES	mIDH1 inhibitor	gsp ag	BRCA1 expr up	IL-2 act	gsp antagonist
Nc1nc(SCC(=O)Nc2ccc(OCc3ccccc3)cc2)n[nH]1	-1%	1%	10µM*	1	5%
CCn1cnc2cc(NCc3ccc(C)cc3)ccc21	6%	9%	3.5µM*	-2	-6%
COc1ccc(NC(=O)CCCC(=O)c2ccccc2)cc1OC	6%	?	-2%	0	-6%
CCCOc1ccc(C2C(C(=O)c3ccc(C)o3)=C(O)C(=O)N2Cc2ccco2)cc1 (configuration not stated)	?	?	-13%	0	-6%
CCOC(=O)C1C(=O)Oc2ccc3ccccc3c2C1C1CCOC1=O (configuration not stated)	-5%	-5%	-3%	-2	50µM*
COc1cccc(C(C)(O)c2nc(-c3ccc4c(c3)OCO4)cs2)c1 (configuration not stated)	·	·	-9%	-1	·
O=C1c2ccccc2S(=O)(=O)N1CC1CC(c2ccc(Cl)cc2)=NO1 (configuration not stated)	4%	-41%	3.2µM*	1	-25%
CCOc1ncccc1C(=O)OCC(=O)N1CCN(S(=O)(=O)c2ccc(Cl)cc2)CC1	4%	7.9µM*	3%	-2	-24%
Cc1ccc2c(c1)C/C(=C/c1ccc(N(C)C)cc1)C2=O	·	·	-12%	·	·
Cc1ccc(S(=O)(=O)Nc2ccccc2C(=O)Nc2nc(-c3ccc(F)cc3)cs2)cc1	-17%	-3%	-76%	-4	-56%
COc1cccc(CN2CCN(Cc3cccn3-c3cccnc3)CC2CCO)c1 (configuration not stated)	-8%	-13%	0%	0	50µM*
CCCCCn1cnc2sc(-c3ccccc3)cc2c1=O	2%	-1%	5µM*	0	-7%
Cc1ccsc1-c1cc2nc(Nc3ccc(F)cc3)n(C)c(=O)c2s1	·	·	-14%	2	·
C=CCc1c(C)nc2c(-c3ccccc3)cnn2c1N1CCOCC1	14%	-24%[15.4 µM]	2.2µM*	0	0%
COc1ccc(-c2nc3ccc([N+](=O)[O-])cc3[nH]2)cc1	24%	-3%	?	-1	-12%
CN1CCCC1CCNc1ccc2oc3ccccc3c(=O)c2c1 (configuration not stated)	0%[38.3 µM]	·	1.3µM*	0	0%
C=CCn1c(SCC(=O)N2CCCC2=O)nc2sc(CC)cc2c1=O	0%	-4%	-5%	0	?
COc1ccc(CNC(=O)C2CCCN(C(=O)N3CCOc4ccccc43)C2)cc1 (configuration not stated)	5%	·	·	·	·
O=S(=O)(NCCc1csc(-c2cccc(F)c2)n1)c1cc(F)ccc1F	14%	·	·	·	·
COC(=O)c1cc2c(=O)c3ccccc3oc2nc1C	3%	-3%[15.4 µM]	71%	-1	26%
Cn1nc(-c2ccccc2F)c2cc(C(=O)NCc3ccccc3Cl)sc21	-7%	·	-15%	·	·
CCCc1nccn1S(=O)(=O)c1cc(Br)ccc1OC	-5%	·	·	·	·
CN1CCCC1CCNc1ccc2c(=O)c3ccccc3oc2c1 (configuration not stated)	-2%	27%	13µM*	0	6%
Cn1c2ccccc2c2cc(/C=N/NC(=O)c3ccc(O)cc3O)ccc21	7%	20%	1%	1	?
COc1ccc(C(=O)CC(=O)c2ccccc2)cc1	12%	-19%[15.4 µM]	7.9µM*	-2	-9%
SMILES	mIDH1 inhibitor	gsp ag	BRCA1 expr up	IL-2 act	gsp antagonist
COc1ccc(C2CC(c3cccs3)=NN2C(=O)CSc2nnnn2C)cc1OC (configuration not stated)	-5%	-42%	-4%	1	-12%
O=C(COC(=O)c1cccc([N+](=O)[O-])c1)c1ccc(OCc2ccccc2)cc1	2%	3%	5µM*	1	18%
Cc1cc(C)n(-c2nc(Nc3ccccc3C(F)(F)F)nc(-n3nc(C)cc3C)n2)n1	-8%	6%	-77%	0	28µM*
Cc1c(CCNC=O)cc(C)c2c3c(oc12)CCCC3	5%	-23%	10µM*	0	7%
S=c1nc(-c2ccccc2)[nH]c2ccccc12	-14%	16µM*	-23%	-3	9%
Cc1ccc(NC(=S)NC(=O)C2CCCC2)cc1C	-5%	-10%	?	-4	-4%
Nc1nc2ccccc2n1/N=C/c1ccc2c(c1)OCO2	11%	-6%[15.4 µM]	5.6µM*	1	-9%
Cc1cc(C(=O)COC(=O)c2ccc(O)cc2)c(C)n1CC(F)(F)F	-6%	-51%	7.9µM*	1	-11%
CCN(C(=O)CCN1C(=O)/C(=C/c2ccccc2)SC1=S)C1CCS(=O)(=O)C1 (configuration not stated)	5%	?	-24%	-4	28µM*
Nc1ccccc1SCC(=O)Nc1ccc2c(c1)OCO2	0%	2%	41%	-2	4%
COC(=O)C(C(C)C)N(Cc1cc(OC)cc(OC)c1)S(=O)(=O)CCl (configuration not stated)	9%	·	-8%	-1	-4%
CCOC(=O)c1c(NC(=O)Cc2cccs2)sc(C(=O)NC2CCCCC2)c1C	-4%	?	16%	-2	31%
O=C(Nc1ccc(N2CCCC2)cc1)c1cc2ccccc2o1	7%	?	8.9µM*	2	-3%
Cc1nc2oc3ccc(Cl)cc3c(=O)c2cc1C(=O)O	8%	5%[15.4 µM]	?	5	-19%
CC(C)C[C@H]1CN(CCCC[C@@H]2CNC(=O)C(=O)N2CCc2ccccc2)C(=O)C(=O)N1CCC1CCCCC1	·	·	-14%	0	·
CCOC(=O)Cn1c(=O)oc2cc(S(=O)(=O)N3CCN(c4cccc(C)c4)C(C)C3)ccc21 (configuration not stated)	-20%	·	·	·	·
NC(=O)c1nsc(C(=O)N(Cc2ccco2)C(C(=O)NCc2ccccc2)c2ccc(O)cc2)c1N (configuration not stated)	-16%	7%	-27%	1	11µM*
CCCCn1nc(NC(=O)CC(C)C)c2cc3cc(OC)ccc3nc21	-4%	-52%	0%	-5	-4%
Cn1nnc2cc(C(=O)Nc3ccc(Cl)cc3)ccc21	6%	?	26%	0	-8%
N#Cc1c(-c2ccccc2)cc(-c2cccs2)nc1SCC(=O)O	-7%	-15%[15.4 µM]	-43%	0	-17%
O=C(CCCCCN1C(=O)c2cccc3cccc(c23)C1=O)NCCCO	-1%	1%[15.4 µM]	6%	0	-1%
N=c1c(C(=O)NCc2ccc(F)cc2)cc2c(=O)n3ccccc3nc2n1Cc1cccnc1	4%	6%	1%	178*	-3%
O=C1c2ccccc2NC(c2ccccn2)N1c1ccc(Cl)cc1 (configuration not stated)	7%	?	11µM*	0	-3%
CC(C)(C)OC(=O)N/N=C\C=C\c1ccc2c(c1)OCO2	-3%	-9%	7.9µM*	-3	-3%
Cc1ccc(-c2cc(-c3ccccc3)[nH]c(=S)c2C#N)cc1	-8%	?	-4%	-3	1%
COc1cccc2oc3cc(C#CC4(O)CCCCC4)ccc3c(=O)c12	-6%	·	?	0	-5%
COc1ccc(-c2noc(-c3ccoc3C)n2)cc1OC	9%	-46%	4.5µM*	0	-4%
O=C(Nc1cccc(S(=O)(=O)Nc2ccc(Cl)cc2)c1)c1ccc(Cl)nc1	-7%	-42%	-51%	-2	45µM*
COCCn1c(C)cc(C(=O)COC(=O)Cc2n[nH]c(=O)c3ccccc23)c1C	6%	-15%[15.4 µM]	8.9µM*	-3	4%
